Experimental data: PubChem BioAssay AID2513 (National Center for Advancing Translational Sciences (NCATS), 2010)
Inconclusive results are not listed. Values without a mark were called inactive. Calls of active or inactive are those of the source. Calls follow the shape of the dose curve; as a rule, active = well fitted curve in the direction sought with a large enough effect; inconclusive = small, poorly fitted or top-dose-only effect, or another doubt; inactive = no such curve, though single readings can be large or run the other way.

Experiment: Counterscreen Assay for Enhancers of SMN2 Splice Variant Expression: Modulation of SMN1 Expression for Probe SAR
Conditions: HEK293 SMN1-luciferase reporter, luminescence, 30-36 h; series mostly up to 46.1 µM; activity change, negative = inhibition: at the top concentration
Text: NIH Chemical Genomics Center [NCGC] NIH Molecular Libraries Probe Production centers Network [MLPCN] MLPCN Grant: R03 MH084179-01 Assay Submitter (PI): Elliot Androphy NCGC Assay Overview: Spinal muscular atrophy (SMA) is caused by insufficient levels of the survival motor neuron protein SMN. The SMN locus on chromosome 5q13 contains two inverted copies of SMN called SMN1 and SMN2 which are 99% identical at the amino acid level. SMN1 is a fully functional protein and SMN2 skips exon 7 90% of the time. Skipping of exon 7 produces non-functional protein product. 10% of the SMN2 protein includes exon 7 and is fully functional. In the SMA disease state, mutations in the SMN1 locus are the cause of the disease state. Because only 10% of SMN2 is of the fully functional form, it is not sufficient to overcome the deficiency produced by the loss of the SMN1 product. A therapy that either increase the amount of SMN2 product made or to increase the inclusion of exon 7 has been proposed for the treatment of SMA. We have designed an assay to identify small molecules that can increase the amount of functional SMN2 product by appending a luciferase reporter gene after the native SMN2 gene, such that inclusion of exon 7 in the expressed product places the luciferase sequence in frame, thus generating functional luciferase enzyme. As a counterscreen for nonspecific modulators of expression, we have run compounds through a similar assay that measures expression of an SMN1-luciferase chimera.
NCGC Assay Protocol Summary: This screen utilizes a luciferase reporter gene assay, combining the promoter with the major portion of the native SMN1 cDNA (exons 1 -7, intron 8 , exon 8 fused to luciferase) stably expressed in HEK293 cells. Compounds that increase luciferase signal presumably enhance expression of the functional SMN1 splice variant. Passaging media contained DMEM w/ glutamax (+phenol red) 10% FCS, 1x pen/strep, 200 ug/ml hygro, 1x sodium pyruvate. Assay media contained DMEM w/ glutamax (-phenol red) 10% FCS, 1x pen strep, 1x pyruvate Sequence, Parameter, Value, Description (1) Cells, 5 uL, 2000 cells/well, 1536 TC treated White solid bottom plate (2) Time, 10-12 hours, 37C 5% CO2 (3) Compound, 23 nl, MLSMR Library (4) Control Compound, 23 nL, Sodium butyrate st 4.5mM (final) conc (5) Time, 30-36 hours, 37C 5% CO2 (6) Reagent, 3 ul, One Glo (TM) from Promega (7) Time, 5-15 minutes, Room temp (8) Detector, Viewlux: luminescent read, 60 second integration, high speed 2x binning Keywords: Spinal muscular atrophy, SMA, SMN2, high throughput screening, MLSMR, MLPCN, NIH Roadmap, qHTS and NCGC

For NC(=O)C1CCN(c2nc(-c3ccc4c(c3)OCCO4)cs2)CC1, the Potency was 19.4 µM (active).

First: CN(C)C(=O)c1cccc(-c2csc(N3CCC(C(N)=O)CC3)n2)c1
Second: CC(=O)c1cccc(-c2csc(N3CCC(C(N)=O)CC3)n2)c1
The “activity change, negative = inhibition” value of the first is higher: 3.37% for the first, -21.4% for the second.

First: NC(=O)C1CCN(c2nc(-c3ccc4occc(=O)c4c3)cs2)CC1
Second: NC(=O)C1CCN(c2nc(-c3cccc(Cl)c3)cs2)CC1
The “activity change, negative = inhibition” value of the first is lower: -29.9% for the first, -3.66% for the second.

Compared with NC(=O)C1CCN(c2nc(-c3ccc4ccccc4c3)cs2)CC1, Cn1ccc2cc(-c3csc(N4CCC(C(N)=O)CC4)n3)ccc21 is lower in “activity change, negative = inhibition” value: -13.3% for the first, -22.7% for the second.

Going from NC(=O)C1CCN(c2nc(-c3cccs3)cs2)CC1 to NC(=O)C1CCN(c2nc(-c3cccnc3)cs2)CC1, the “activity change, negative = inhibition” value rises from -20.2% to -8.52%.

Going from COc1ccc(-c2csc(N3CCC(C(N)=O)CC3)n2)cc1 to CC(=O)c1ccc(-c2csc(N3CCC(C(N)=O)CC3)n2)cc1, the “activity change, negative = inhibition” value rises from -28.5% to -12.7%.

Compared with NC(=O)C1CCN(c2nc(-c3cccc(N)c3)cs2)CC1, CS(=O)(=O)c1cccc(-c2csc(N3CCC(C(N)=O)CC3)n2)c1 is lower in “activity change, negative = inhibition” value: -4.38% for the first, -9.05% for the second.

Compared with Cc1noc(C)c1-c1csc(N2CCC(C(N)=O)CC2)n1, CN(C)c1ccccc1-c1csc(N2CCC(C(N)=O)CC2)n1 is lower in “activity change, negative = inhibition” value: 22.9% for the first, 5.97% for the second.

Going from NC(=O)C1CCN(c2nc(-c3ccccc3Br)cs2)CC1 to NC(=O)C1CCN(c2nc(-c3ccccc3F)cs2)CC1, the “activity change, negative = inhibition” value falls from -7.81% to -41%.

Compared with NC(=O)C1CCN(c2nc(-c3cc4ccccc4o3)cs2)CC1, NC(=O)C1CCN(c2nc(-c3ccccc3N)cs2)CC1 is higher in “activity change, negative = inhibition” value: -20.8% for the first, -8.38% for the second.

Going from Brc1ccc(-c2csc(N3CCCCC3)n2)cc1 to NC(=O)C1CCN(c2nc(-c3ccccc3-c3ccccc3)cs2)CC1, the “activity change, negative = inhibition” value rises from -25.7% to -13%.

Going from CS(=O)(=O)c1ccccc1-c1csc(N2CCC(C(N)=O)CC2)n1 to NC(=O)C1CCN(c2nc(-c3ccccc3C(F)(F)F)cs2)CC1, the “activity change, negative = inhibition” value falls from -12.4% to -17.9%.
